Screening data as filed in PubChem.
Spn DPM-DC inh – inhibitors of Streptococcus pneumoniae diphosphomevalonate decarboxylase; calls only at 10 µM; purified DPM-DC, PK/LDH coupled NADH fluorescence; hit rate 0.49% among 65,000;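 active means the 320 compounds with the highest percent inhibition in the single-dose primary screen, excluding strongly autofluorescent ones, cut at about 32% in these data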;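 further: kinetic rate of NADH fluorescence loss reporting ADP formed by the decarboxylase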
Autofluor 339 – intrinsic fluorescence of library compounds, ex339/em460 – biochemical, MLSMR library, data from DPM-DC assay, artefact control, profiling panel; compound autofluorescence, ex339/em460 nm, NADH buffer; hits give high values; 1 = no-compound wells, NADH background; fluorescence fold increase at 10 µM; hit rate 5.5% among 65,000; AID 709;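 active means at 10 µM, mean starting fluorescence two-fold or more over control wells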;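 further: signal is the first read of a kinetic run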
NADH enzymes – blocks coupling enzymes of NAD/NADH assays; coupled PK/LDH NADH assays, four targets; IC50, µM (highest dose often 10 µM); hit rate 0.02% among 65,000; AID 774;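 active means single-dose screening hits from any of four coupled enzyme assays that gave an IC50 when retested across doses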;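 further: the DPM-DC format reads NADH fluorescence rather than 340 nm absorbance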
Spn MK inh – blocks S. pneumoniae mevalonate kinase. inhibition, % at 10 µM. hit rate 0.48% among 65,000. purified MK, PK/LDH-coupled NADH absorbance 340 nm;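 active means ranked among the strongest by inhibition in the single 10 µM screen, a fixed top-ranked set picked for dose follow-up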
Spn PMK inh – S. pneumoniae PMK inhibition; purified PMK, PK/LDH-coupled NADH absorbance 340 nm; inhibition, % at 10 µM; hit rate 0.49% among 65,000; AID 539;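 active means top-ranked compounds by inhibition in the single 10 µM screen, taking a fixed number of the strongest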
A340 absorber – compound absorbs light at 340 nm. compound absorbance at 340 nm, fold over control. 65,000 tested, under 10 active. fold change at 10 µM;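 active means at 10 µM dose, initial 340 nm absorbance at least 2 fold that of control wells; inactive means change under 2 fold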;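 further: initial absorbance extrapolated from kinetic A340 decline of NADH oxidation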
Of the large screens only hits and unclear results are named; the others gave an inactive call. An excerpt weighted towards active compounds, which were near 6.8% of everything screened.

CCCNC(=O)N1CCN(c2nc(C(C)C)c3c(c2C#N)CC(C)(C)OC3)CC1	none
COc1ccc(-c2cc(=O)oc3c(C)c(OCc4nn[nH]n4)ccc23)cc1	none
COc1cccc(CN(Cc2cccnc2)S(=O)(=O)c2ccc(-n3cnnn3)c(C)c2)c1	none
CCCCOC(=O)Nc1sc2c(c1C(=O)OC)CCC2	none
O=C(c1ccc(Cl)cc1)N1CCN(c2nc(N3CCCCC3)nc(N3CCCCC3)n2)CC1	none
O=C(Nc1cccc(Oc2ccc3c(c2)C(=O)NC3=O)c1)c1ccco1	none
CCOC(=O)c1nc2sc(C)c(C)c2c(=O)[nH]1	Autofluor 339 3.7 (not shown: Spn DPM-DC inh)
COc1ccc2nc(NC(=O)c3ccc(-n4nc(C)cc4C)cc3)sc2c1	Autofluor 339 5.11 (not shown: Spn DPM-DC inh)
O=c1c2ccccc2sn1-c1cc(S(=O)(=O)N2CCOCC2)ccc1N1CCOCC1	Spn DPM-DC inh active, Spn MK inh 95.0
Cc1nc2n(n1)C(c1ccccc1)C1=C(CC(c3ccco3)CC1=O)N2 (configuration not stated)	none
CCOC(=O)c1cccc(NC(=O)c2cnccn2)c1	none
Cc1[nH]c(=O)cc2ccccc12	none
Cc1cc(/C=C(/C#N)c2cccc(F)c2)c(C)n1-c1cccnc1	none
Cc1cc(Nc2ccc(C)c(Br)c2)n2nc(C)nc2n1	none
O=C(CN1C(=O)C2CC=C(Cl)CC2C1=O)NCc1ccccc1 (configuration not stated)	none
O=c1oc2ccccc2cc1-c1nnc(-c2cccc(Br)c2)o1	Autofluor 339 3.86 (not shown: Spn DPM-DC inh)
CCCCCn1c2nc3ccccc3nc2c2c(=O)n(CC3CCCO3)c(C)nc21 (configuration not stated)	Autofluor 339 3.99 (not shown: Spn DPM-DC inh)
Cc1cccc(OCCSc2cc(C)nc(N)n2)c1	none
Cc1cccn2c(=O)c3cc(C(=O)NCc4ccco4)c(=N)n(CCOCCO)c3nc12	Autofluor 339 5 (not shown: Spn DPM-DC inh)
CC1CCN(C(=O)CSc2ccc3nnc(-c4ccc(F)cc4)n3n2)CC1	Autofluor 339 2.26
Cc1ccnc(NS(=O)(=O)c2ccc(NS(=O)(=O)Cc3ccccc3)cc2)n1	none
N#Cc1c(NC(=O)c2ccc(Br)o2)n(-c2ccccc2)c2nc3ccccc3nc12	Autofluor 339 3 (not shown: Spn DPM-DC inh)
CCCn1c(C)nc2c(c1=O)c1nc3ccccc3nc1n2-c1ccc2c(c1)OCCO2	Spn DPM-DC inh active, Autofluor 339 2.6
CCc1ccc(-c2nc(CN3CCC(C(=O)NCc4ccco4)CC3)c(C)o2)cc1	none
CCOC(=O)CCSc1nc(C)cc(C(F)(F)F)c1C#N	none
COc1ccc(CCN(Cc2cc3cc(C)ccc3[nH]c2=O)C(=O)N2CCCC2)cc1OC	none
COCC(C)NC(=O)c1cc(-c2ccccc2OC)on1 (configuration not stated)	none
Cn1c2ccccc2c2cc(C(=O)OCC(=O)N3CC(=O)Nc4ccccc43)sc21	Autofluor 339 2.1 (not shown: Spn DPM-DC inh)
COc1ccc(N2CCN(C(=O)CCNS(=O)(=O)c3ccc4c(c3)CCC(=O)N4)CC2)cc1	Autofluor 339 2.1
COc1cc(C2Nc3ccccc3C(=O)N2c2ccccc2OC)ccc1O (configuration not stated)	Autofluor 339 5.1 (not shown: Spn DPM-DC inh)
O=C(O)CCCC(=O)N1CCN(c2nc(-c3ccccc3)c3ccccc3n2)CC1	Autofluor 339 2.08 (not shown: Spn DPM-DC inh)
COc1cc2[nH]c(=O)n3nc(-c4ccccc4)nc3c2cc1OC	Autofluor 339 2.1 (not shown: Spn DPM-DC inh)
CCN1CCN(Cc2ccc(NC(=O)Nc3ccc(SC)cc3)cc2)CC1	none
CCCc1cc(=O)n2c(nc3ccccc32)[nH]1	Autofluor 339 3.9 (not shown: Spn DPM-DC inh)
Cc1occc1C(=O)Nc1nnc(C(F)(F)F)s1	Spn DPM-DC inh active, Spn MK inh 59.0, Spn PMK inh 74.0
CCOC(=O)c1c(NC(=O)c2nn(CC)cc2Br)sc(C)c1C	Autofluor 339 3.55 (not shown: Spn DPM-DC inh)
CC(=O)c1cc2c(cc1NC(=O)CCCC(=O)O)OCO2	none
CCOC(=O)c1oc2nc3c(cc2c1N)COC(C)(C)C3	Autofluor 339 2.8
Cc1cc(N)n2ncc(-c3cccc(Br)c3)c2n1	Autofluor 339 2.2 (not shown: Spn DPM-DC inh)
N#Cc1nc(-c2ccco2)oc1N1CCCC1	Autofluor 339 3.9 (not shown: Spn DPM-DC inh)
Nc1nc(N2CCOCC2)nc2ccccc12	Autofluor 339 4 (not shown: Spn DPM-DC inh)
CC(C)C(NS(=O)(=O)c1ccc2c(c1)oc(=O)n2C)C(=O)N1CCN(Cc2ccccc2)CC1 (configuration not stated)	none
CN(C)S(=O)(=O)c1ccc(C(=O)N2CCC(c3nc4ccccc4o3)CC2)cc1	none
CCN(CC)S(=O)(=O)c1ccc2[nH]cc(C(=O)NCCN3CCCCCC3)c(=O)c2c1	Autofluor 339 2.92
Cc1cc(C)n2cc(CSc3nnnn3C)nc2n1	Autofluor 339 2.6 (not shown: Spn DPM-DC inh)
COC(=O)c1c(NC(=O)c2nn(C)cc2Cl)sc2c1CCCC2	Autofluor 339 2.4 (not shown: Spn DPM-DC inh)
CCCCC(=O)Nc1ccc(NC(=O)CC)cc1OC	none
Cc1ccc2[nH]c(=O)c(CN(Cc3ccc4c(c3)OCO4)Cc3nnnn3Cc3ccco3)cc2c1	none
CCOC(=O)c1cnn2c(C(F)F)cc(C3CC3)nc12	none
CCn1c2ccccc2c2cc(CN3CCN(C(=O)c4ccco4)CC3)ccc21	Spn MK inh 54, Spn PMK inh 30
Cc1cc(N)n2ncc(-c3ccccc3)c2n1	none
CCOC(=O)N1CCC(NC(=O)c2cc3c(-c4ccc(OC)c(OC)c4)nn(C)c3s2)CC1	Autofluor 339 2.42
COc1ccc(N2CCN(Cc3nc4c(c(=O)[nH]c(=O)n4C)n3CC(C)=O)CC2)cc1	none
COc1ccccc1Oc1coc2cc(OC(=O)N3CCOCC3)ccc2c1=O	none
CC(CCc1ccccc1)NC(=O)c1ccncc1 (configuration not stated)	none
Cc1ccccc1Cn1ccc(NC(=O)c2cc3nc(-c4ccco4)cc(C(F)(F)F)n3n2)n1	Autofluor 339 3.8 (not shown: Spn DPM-DC inh)
c1cncc(-c2nnc(-c3cccs3)o2)c1	Autofluor 339 2.3
CC1CC(C)CN(c2oc(-c3ccco3)nc2C#N)C1 (configuration not stated)	Autofluor 339 2.2 (not shown: Spn DPM-DC inh)
COCC(C)NCc1ccc(C)cc1C (configuration not stated)	Spn MK inh 52.0
CC(CCc1ccccc1)NCC(O)c1ccc(O)c(C(N)=O)c1 (configuration not stated)	Autofluor 339 2.5 (not shown: Spn DPM-DC inh)
CCn1c(SCC(=O)c2ccccc2)nc2c(c1=O)SC(C)C2 (configuration not stated)	Spn MK inh 40
COc1cc(-n2c3nc4ccccc4nc3c3c(=O)n(Cc4ccco4)cnc32)cc(OC)c1OC	none
O=C(COC(=O)CCc1c[nH]c(=O)[nH]1)Nc1ccccc1	Spn PMK inh 25
